Common to all, as to assay: NCI-60 one-dose screen, 48 h (100 = growth as untreated, 0 = no growth, -100 = all killed)
For assay [1], the system named is HCT-15 colon. Particulars: 10 µM unless noted.
Assay [2] relates to HT29 colon. Particulars: 10 µM unless noted.
The subject of assay [3] is SNB-75 CNS. Particulars: 10 µM unless noted.
Assay [4] concerns SNB-19 CNS. Particulars: 10 µM unless noted.
Assay [5] has as its system U251 CNS. Particulars: 10 µM unless noted.
The test system of assay [6] is PC-3 prostate. Particulars: 10 µM unless noted.
Assay [7] concerns SK-MEL-5 melanoma. Particulars: 10 µM unless noted.
The test system of assay [8] is UACC-62 melanoma. Particulars: 10 µM unless noted.
The subject of assay [9] is LOX IMVI melanoma. Particulars: 10 µM unless noted.
In assay [10] the test system is SK-MEL-28 melanoma. Particulars: 10 µM unless noted.
Assay [11] deals with SK-MEL-2 melanoma. Particulars: 10 µM unless noted.
For assay [12], the system named is EKVX NSCLC. Particulars: 10 µM unless noted.
Assay [13] has as its system SN12C renal. Particulars: 10 µM unless noted.
Assay [14] relates to UO-31 renal. Particulars: 10 µM unless noted.
The subject of assay [15] is TK-10 renal. Particulars: 10 µM unless noted.
Assay [16] deals with ACHN renal. Particulars: 10 µM unless noted.
Assay [17] concerns CAKI-1 renal. Particulars: 10 µM.
The test system of assay [18] is A498 renal. Particulars: 10 µM unless noted.
Assay [19] has as its system CCRF-CEM leukemia. Particulars: 10 µM unless noted.
Assay [20] has as its system MOLT-4 leukemia. Particulars: 10 µM unless noted.

Molecules are shown by their SMILES. The panel holds about 83,000 compounds, 20% with a hit somewhere; the sample as a whole holds those more often.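 Cell lines were cultured in 96-well plates, exposed to a single compound concentration, and assessed for percent growth 48 hours later.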 A number with no mark means an inactive call. Activity calls are given as the source filed them. How the source made its calls: active means growth percent below 10; inactive means the rest.

On to `N#Cc1c(-c2ccccc2)cc(-c2c[nH]c3ccccc23)nc1-c1c[nH]c2ccccc12`, for which the growth in assay [1] is 99.3%; in assay [2], 103%; in assay [3], 81.2%; in assay [4] it was 97.6%; in assay [5], 94.3%; in assay [6], 92.4%. In addition, the growth in [7] is 99.2%; in [8], 94.9%; in assay [9], 100%; in assay [10] it was 110%; in assay [11] it was 97.7%; in assay [12], 83.1%. For the same compound, the growth in [13] was 95.6%; in [14], 68.3%; in assay [15], 124%; in assay [16] it was 96.4%; in assay [17], 87.3%; in assay [18], 98.7%. Also, the growth in [19] is 103%; in [20] it was 102%.

With `C#C[C@]1(O)CC[C@H]2[C@@H]3CC=C4c5sc(C6CCOCC6)nc5CC[C@]4(C)[C@H]3CC[C@@]21C`, the growth in assay [1] is 36.1%; in [2] it was 44.2%; in assay [3], 78.9%; in [4], 86.1%; in [5], 57.6%; in assay [6], 63.2%. Besides, the growth in [7] was 85.2%; in [8] it was 64.7%; in assay [9], 65.8%; in assay [10], 56.5%; in assay [11] it was 94.6%; in assay [12], 84.2%. The growth in assay [13] is 82.9%; in [14], 83.9%; in assay [15], 113%; in assay [16], 88.2%; in [17] it was 84.5%; in assay [18], 96.9%. For the same compound, the results for the growth in [19] and in assay [20] were 52.3% and 38.3%, respectively.

`CN1CCN(c2ccc(NC(=O)Nc3ccc4c(ccn4-c4cccc(C(N)=O)n4)c3)cc2C(F)(F)F)CC1`: the growth was 3.6% (active) in [1]; 5.77% (active) in assay [2]; 82.2% in assay [3]; 53.2% in assay [4]; 33.8% in assay [5]; 50.9% in assay [6]. In addition, the growth in assay [7] was 75%; in [8], 94.1%; in [9], -27.7% (active); in [10], -53.6% (active); in assay [11], 21.1%; in [12], 78.4%. In addition, the growth in assay [13] was 84.1%; in assay [14], 75.6%; in [15] it was 97.4%; in [16], 71.8%; in [17], 87.1%; in assay [18], 85.3%. For the same compound, the growth was 8.43% (active) in assay [19] and 3.75% (active) in assay [20].

Consider `C/C=C/C=C1\C[C@H]2CO[C@H](O2)C1=O`, for which the growth in [1] is 80.8%; in assay [2] it was 108%; in [3], 106%; in assay [4], 95.6%; in assay [5] it was 97.4%; in [6] it was 96.5%. The growth in [7] was 98.5%; in [8], 89.5%; in assay [9], 49.3%; in [10], 104%; in assay [11], 100%; in [12] it was 103%. Further, the growth in assay [13] is 100%; in assay [14], 88.2%; in [15], 108%; in [16], 103%; in [17], 98%; in assay [18], 103%. In addition, the results for the growth in [19] and in assay [20] were 78.9% and 90.4%, respectively.

Take `Cc1ccc(-n2cc(/C=C/C(=O)c3ccc(S(C)(=O)=O)cc3)c(-c3ccc(S(C)(=O)=O)cc3)n2)cc1`: the growth is 37.6% in assay [1]; 70.5% in assay [2]; 102% in [3]; 89.8% in [4]; 95.6% in [5]; 86.6% in assay [6]. Also, the growth in assay [7] is 94.4%; in assay [8], 78.1%; in assay [9], 74.5%; in assay [10], 92.9%; in [11] it was 107%; in assay [12] it was 93.2%. Moreover, the growth is 89.7% in assay [13]; 85.5% in assay [14]; 127% in assay [15]; 93.3% in assay [16]; 89.2% in assay [17]; 84.6% in [18]. Besides, the growth in assay [19] was 77.5%; in assay [20], 71.9%.

For the compound `O=S(=O)(NCCCNc1nccc(-n2cnc3ccccc32)n1)c1ccc(F)cc1`, the growth in [1] was 82.8%; in [2], 92.8%; in assay [3], 82.5%; in assay [4] it was 92.6%; in assay [5], 93.8%; in assay [6], 69.3%. Further, the growth in assay [7] was 2.63% (active); in [8], 61.6%; in assay [9], 74%; in assay [10], 97.9%; in [11], 85.8%; in assay [12], 61.2%. The growth in assay [13] is 89%; in assay [14] it was 59.3%; in assay [15], 91.9%; in assay [16], 81.1%; in [17] it was 71%; in assay [18], 70.6%. Besides, the growth in assay [19] was 49.1%; in [20] it was 33.2%.

In the case of `N=c1c2cc(-c3ccccc3)oc2ncn1/N=C/c1ccccc1`, the growth in [1] was 36.9%; in assay [2], 73.6%; in assay [3], 67%; in assay [4] it was 87.5%; in [5], 84.7%; in assay [6] it was 71.9%. Moreover, the growth in assay [7] was 90.8%; in assay [8] it was 47.6%; in assay [9] it was 66.3%; in assay [10] it was 83.4%; in assay [11], 97.2%; in [12] it was 86.5%. For the same compound, the growth is 86.1% in assay [13]; 85.6% in assay [14]; 80.3% in assay [15]; 75.1% in [16]; 67.5% in [17]; 77.8% in assay [18]. For the same compound, the growth is 64% in assay [19] and 65.3% in assay [20].

(Values after PubChem BioAssay (NCI).)
